Assay results published in PubChem BioAssay (NCATS).
Records with an inconclusive call do not appear. The source made the active and inactive calls. Calls follow the shape of the dose curve; as a rule, active = well fitted curve in the direction sought with a large enough effect; inconclusive = small, poorly fitted or top-dose-only effect, or another doubt; inactive = no such curve, though single readings can be large; an effect the other way counts as inactive or inconclusive.

What was measured:
[1] = qHTS of pediatric cancer cell lines to identify multiple opportunities for drug repurposing: Confirmatory screen for NB-EBc1 cells (AID 1347115);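 also: cells exposed to compound for 48 h before the viability read; nearly all actives have a fitted effect of over 45% in size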
Method in brief: (§1)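 Cells (500-1,000/well) rested 5 h, then received compounds for 48 h; metabolically active cells were measured by CellTiter-Glo luminescence. Final concentrations spanned up to 46 µM (MIPE, 11-point) or 0.59 nM-46 µM (NPC, 8-point) in primary screens, 11-point in follow-ups.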

[2] = qHTS of pediatric cancer cell lines to identify multiple opportunities for drug repurposing: Confirmatory screen for SJ-GBM2 cells (AID 1347116); also: nearly all actives have a fitted effect of over 60% in size
Method in brief: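 Viability measured as metabolically active cells via CellTiter-Glo luminescence following 48 hours of compound exposure, 11-point dilutions in confirmatory testing. 500-1,000 cells/well plated 5 hours before dosing; controls were DMSO and 2.3 µM bortezomib.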

[3] = qHTS of pediatric cancer cell lines to identify multiple opportunities for drug repurposing: Confirmatory screen for BT-37 cells (AID 1347117); also: nearly all actives have a fitted effect of over 55% in size
Method in brief: as §1

[4] = qHTS of pediatric cancer cell lines to identify multiple opportunities for drug repurposing: Confirmatory screen for TC32 cells (AID 1347118);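 also: cells exposed to compound for 48 h before the read; nearly all actives have a fitted effect of over 65% in size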
Method in brief: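 TC32 cells, 500-1,000/well in growth medium, compound-treated 48 h at 37 °C; viability from CellTiter-Glo luminescence. Primary screen: MIPE 11-point (0.78 nM–46 µM final), NPC 8-point (0.59 nM–46 µM final); confirmatory at 11-point dilutions.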

[5] = qHTS of pediatric cancer cell lines to identify multiple opportunities for drug repurposing: Confirmatory screen for Rh41 cells (AID 1347123);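 also: 48 h compound exposure; nearly all actives have a fitted effect of over 60% in size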
Method in brief: as §1

[6] = qHTS of pediatric cancer cell lines to identify multiple opportunities for drug repurposing: Confirmatory screen for Rh18 cells (AID 1347125); also: nearly all actives have a fitted effect of over 55% in size
Method in brief: as §1

[7] = qHTS of pediatric cancer cell lines to identify multiple opportunities for drug repurposing: Confirmatory screen for Rh30 cells (AID 1347126); also: nearly all actives have a fitted effect of over 55% in size
Method in brief: as §1

[8] = qHTS of pediatric cancer cell lines to identify multiple opportunities for drug repurposing: Confirmatory screen for OHS-50 cells (AID 1347128);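 also: compound exposure lasted 48 h at 37 degrees C; nearly all actives have a fitted effect of over 55% in size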
Method in brief: as §1

[9] = qHTS of pediatric cancer cell lines to identify multiple opportunities for drug repurposing: Confirmatory screen for SK-N-SH cells (AID 1347129);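 also: cells exposed to compound for 48 h before viability read; nearly all actives have a fitted effect of over 60% in size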
Method in brief: as §1

[10] = qHTS of pediatric cancer cell lines to identify multiple opportunities for drug repurposing: Confirmatory screen for MG 63 (6-TG R) cells (AID 1347119); also: nearly all actives have a fitted effect of over 55% in size
Method in brief: as §1

[11] = qHTS of pediatric cancer cell lines to identify multiple opportunities for drug repurposing: Confirmatory screen for U-2 OS cells (AID 1347122); also: nearly all actives have a fitted effect of over 65% in size
Method in brief: as §1

[12] = qHTS of pediatric cancer cell lines to identify multiple opportunities for drug repurposing: Confirmatory screen for RD cells (AID 1347124);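 also: cells exposed to compound for 48 h before viability readout; nearly all actives have a fitted effect of over 65% in size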
Method in brief: as §1

[13] = qHTS of pediatric cancer cell lines to identify multiple opportunities for drug repurposing: Confirmatory screen for Saos-2 cells (AID 1347127); also: nearly all actives have a fitted effect of over 60% in size
Method in brief: as §1

[14] = tested on: Zika virus NS2B-NS3 protease; test: Primary screen GU AMC qHTS for Zika virus inhibitors (AID 1347154); also: nearly all actives have a fitted effect of over 70% in size
Method in brief: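 Fluorogenic AMC-substrate cleavage by noncovalent NS2B-NS3 protease complex (25 nM, pH 8.0 Tris buffer with Tween 20) followed for 15 minutes at room temperature (~20% conversion). Percent inhibition from ex340/em450 signal change, fitted by 4-parameter Hill equation.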

[15] = qHTS of pediatric cancer cell lines to identify multiple opportunities for drug repurposing: Confirmatory screen for control Hh wild type fibroblast cells (AID 1347121); also: nearly all actives have a fitted effect of over 70% in size
Method in brief: as §1

Furin (Homo sapiens) = Furin (Homo sapiens) (UniProt P09958); test: Furin counterscreen qHTS for Zika virus inhibitors (AID 1347149); also: nearly all actives have a fitted effect of over 70% in size
Method in brief: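 Counterscreen measures cleavage of 2 microM BOC-RVRR-AMC, below its ~15 microM Km, by 5 nM full-length human furin at pH 7.0 after a 15-min compound preincubation. Inhibition derives from the 15-min fluorescence increase at 37C.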

[16] = tested on: Zika virus NS2B-NS3 protease (linked construct); test: Confirmatory screen NINDS AMC qHTS for Zika virus inhibitors (AID 1347152); also: nearly all actives have a fitted effect of over 70% in size
Method in brief: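 In this dose-response qHTS, AMC release from 10 microM Bz-Nle-KRR-AMC by 1 nM linked protease is measured over 15 minutes (about 20% conversion) at pH 8.0. Percent inhibition is fitted to a 4-parameter Hill curve.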

Measured: Potency
Potency is read from the fitted curve at half-maximal effect.

Furin (Homo sapiens), sequence (P09958 whole entry, looked up): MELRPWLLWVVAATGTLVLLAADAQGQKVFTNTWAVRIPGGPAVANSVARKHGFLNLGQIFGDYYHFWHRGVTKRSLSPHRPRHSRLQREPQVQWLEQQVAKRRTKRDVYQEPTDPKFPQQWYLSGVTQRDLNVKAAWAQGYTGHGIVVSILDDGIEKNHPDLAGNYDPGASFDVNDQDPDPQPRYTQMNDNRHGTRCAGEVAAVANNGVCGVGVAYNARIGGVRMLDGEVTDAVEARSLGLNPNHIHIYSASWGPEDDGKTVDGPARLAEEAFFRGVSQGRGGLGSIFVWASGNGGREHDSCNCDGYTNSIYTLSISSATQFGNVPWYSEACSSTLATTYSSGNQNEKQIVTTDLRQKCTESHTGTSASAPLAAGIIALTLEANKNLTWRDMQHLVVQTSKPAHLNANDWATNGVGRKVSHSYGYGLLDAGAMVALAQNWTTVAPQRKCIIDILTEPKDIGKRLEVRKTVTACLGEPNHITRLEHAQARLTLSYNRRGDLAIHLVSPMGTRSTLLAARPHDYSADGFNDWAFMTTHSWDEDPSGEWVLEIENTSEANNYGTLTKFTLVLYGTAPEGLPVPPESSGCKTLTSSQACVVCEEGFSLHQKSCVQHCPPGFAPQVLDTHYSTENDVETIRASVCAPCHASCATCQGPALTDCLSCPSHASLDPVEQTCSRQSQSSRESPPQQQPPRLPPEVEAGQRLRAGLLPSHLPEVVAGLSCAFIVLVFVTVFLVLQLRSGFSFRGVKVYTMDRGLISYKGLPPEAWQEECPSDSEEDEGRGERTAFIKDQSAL

CS(=O)(=O)N1CCN(Cc2cc3nc(-c4cccc5[nH]ncc45)nc(N4CCOCC4)c3s2)CC1
active: [1] 6030 nM | [2] 21400 nM | [3] 15100 nM | [4] 1350 nM | [5] 851 nM | [6] 1070 nM | [7] 1070 nM | [8] 5370 nM | [9] 4290 nM

CN(C)Cc1c(C(=O)NCCOc2ccc(C(=O)NO)cc2)oc2ccccc12
active: [1] 1850 nM | [2] 1470 nM | [3] 1170 nM | [4] 737 nM | [10] 1470 nM | [11] 657 nM | [5] 293 nM | [12] 1650 nM | [6] 827 nM | [7] 1650 nM | [13] 1470 nM | [8] 1650 nM | [9] 3720 nM
inactive: [14]

CN1CC[C@@H](c2c(O)cc(O)c3c(=O)cc(-c4ccccc4Cl)oc23)[C@@H](O)C1
inactive: [1] | [15] | [14]
active: [2] 369 nM | [3] 414 nM | [11] 329 nM | [5] 369 nM | [12] 737 nM | [6] 1170 nM | [7] 369 nM | [13] 522 nM | [8] 414 nM | [9] 418 nM

COCCn1c2c([n+](Cc3cnccn3)c1C)C(=O)c1ccccc1C2=O
active: [1] 1040 nM | [2] 65.7 nM | [3] 82.7 nM | [10] 73.7 nM | [15] 261 nM | [11] 14.7 nM | [5] 18.5 nM | [12] 26.1 nM | [6] 14.7 nM | [13] 7.4 nM | [8] 5.2 nM | [9] 235 nM
inactive: [7] | [14]

Cc1[nH]c2ccccc2c1CCNCc1ccc(C=CC(=O)NO)cc1
active: [1] 369 nM | [3] 165 nM | [10] 165 nM | [5] 4.1 nM | [6] 165 nM | [13] 233 nM | [8] 293 nM | [9] 469 nM
inactive: [2] | [12] | [14]

Nc1ncnc2c1c(-c1cnc3[nH]ccc3c1)nn2C1CCCC1
inactive: [14]
active: [1] 10400 nM | [2] 2330 nM | [3] 2330 nM | [4] 1470 nM | [10] 414 nM | [6] 2930 nM | [7] 585 nM | [13] 1850 nM | [8] 1850 nM | [9] 1870 nM

COc1c(OCCCN2CCOCC2)ccc2c3n(c(=NC(=O)c4cnc(N)nc4)nc12)CCN3
active: [1] 2570 nM | [2] 2040 nM | [3] 6440 nM | [4] 1020 nM | [10] 229 nM | [6] 644 nM | [7] 456 nM | [13] 644 nM | [8] 2290 nM | [9] 2040 nM
inactive: [11] | [14]

CCC1=C[C@@H]2CN(C1)Cc1c([nH]c3ccccc13)[C@@](C(=O)OC)(c1cc3c(cc1OC)N(C)[C@@H]1[C@@](O)(C(=O)OC)[C@H](OC(C)=O)[C@]4(CC)C=CCN5CC[C@]31[C@@H]54)C2
inactive: [1] | [15] | [6] | [14]
active: [2] 5220 nM | [3] 7370 nM | [4] 6570 nM | [10] 13100 nM | [11] 7370 nM | [5] 369 nM | [12] 369 nM | [7] 23300 nM | [13] 7370 nM | [8] 11700 nM | [9] 5900 nM

Cn1c(=O)n(-c2ccc(C(C)(C)C#N)cc2)c2c3cc(-c4cnc5ccccc5c4)ccc3ncc21
inactive: [14]
active: [1] 7370 nM | [2] 3290 nM | [3] 1170 nM | [4] 827 nM | [11] 2930 nM | [5] 2330 nM | [7] 2330 nM | [8] 5850 nM

CC(=O)OCC(=O)[C@@]1(O)[C@H](C)C[C@H]2[C@@H]3C=C(C)C4=Cc5c(cnn5-c5ccccc5)C[C@]4(C)[C@@H]3[C@@H](O)C[C@@]21C
active: [1] 23300 nM | [2] 13100 nM | [3] 13100 nM | [4] 4140 nM | [10] 18500 nM | [11] 9270 nM | [5] 13100 nM | [12] 9270 nM | [6] 16500 nM | [7] 16500 nM | [13] 14700 nM | [8] 16500 nM | [9] 14800 nM
inactive: [14]

CCCCc1nc2cc(C=CC(=O)NO)ccc2n1CCN(CC)CC
inactive: [14]
active: [1] 3290 nM | [2] 2930 nM | [3] 1850 nM | [4] 1310 nM | [10] 1310 nM | [11] 1850 nM | [5] 1310 nM | [12] 2330 nM | [6] 1470 nM | [7] 3690 nM | [13] 2610 nM | [8] 2930 nM | [9] 3320 nM

C#Cc1cccc(Nc2ncnc3cc(OC)c(OCCCCCCC(=O)NO)cc23)c1
active: [1] 1700 nM | [2] 1910 nM | [3] 759 nM | [4] 676 nM | [10] 851 nM | [15] 10700 nM | [11] 1350 nM | [5] 1070 nM | [12] 1200 nM | [6] 1910 nM | [7] 2140 nM | [13] 1350 nM | [8] 2400 nM | [9] 2410 nM

CNC(=O)c1ccc(N2C(=S)N(c3cnc(C#N)c(C(F)(F)F)c3)C(=O)C23CCC3)cc1F
inactive: [1] | [2] | [3] | [4] | [15] | [11] | [5] | [12] | [6] | [7] | [13] | [8] | [9] | [14]

CCS(=O)(=O)c1cccc(-c2cc(C(=O)NC3CCN(C)CC3)c(C)c3[nH]c4ncc(C)cc4c23)c1
active: [1] 16500 nM | [2] 5220 nM | [3] 1850 nM | [4] 117 nM | [11] 10400 nM | [5] 657 nM | [12] 2610 nM | [6] 1850 nM | [7] 522 nM | [13] 1040 nM | [8] 1850 nM | [9] 2090 nM | Furin (Homo sapiens) 24100 nM | [16] 24100 nM | [14] 24100 nM

CC(C)[C@H](C(=O)Nc1ccc(C(=O)NO)cc1)c1ccccc1
active: [1] 928 nM | [2] 1470 nM | [3] 1040 nM | [4] 737 nM | [10] 657 nM | [11] 657 nM | [5] 1170 nM | [12] 1650 nM | [6] 827 nM | [7] 2330 nM | [13] 1850 nM | [8] 2330 nM
inactive: [9]

CN1CCN(Cc2ccc(NC(=O)Nc3ccc(Oc4cc(NC(=O)C5CC5)ncn4)cc3)cc2C(F)(F)F)CC1
inactive: [14]
active: [1] 23300 nM | [2] 1650 nM | [3] 369 nM | [4] 165 nM | [11] 737 nM | [5] 233 nM | [12] 414 nM | [6] 369 nM | [7] 2330 nM | [13] 369 nM | [8] 585 nM | [9] 743 nM

NCC(=O)Nc1ccc(-n2nc(C(F)(F)F)cc2-c2ccc3c(ccc4ccccc43)c2)cc1
inactive: [14]
active: [1] 7370 nM | [2] 3290 nM | [3] 2930 nM | [4] 1470 nM | [11] 26.1 nM | [5] 7370 nM | [12] 5220 nM | [6] 2610 nM | [13] 3290 nM

CC1=C(CO)C(=O)O[C@@H]([C@@H](C)[C@H]2CC[C@H]3[C@@H]4C[C@H]5O[C@]56[C@@H](O)C=CC(=O)[C@]6(C)[C@@H]4CC[C@]23C)C1
inactive: [1] | [2] | [3] | [4] | [10] | [15] | [11] | [5] | [13] | [9] | [14]

CNC(=O)c1c(F)cccc1Nc1nc(Nc2cc3c(cc2OC)CCN3C(=O)CN(C)C)nc2[nH]ccc12
inactive: [14]
active: [1] 5850 nM | [2] 928 nM | [3] 26100 nM | [10] 3690 nM | [11] 928 nM | [5] 414 nM | [6] 14700 nM | [7] 585 nM | [13] 3690 nM | [8] 16500 nM | [9] 5900 nM

COc1cc2c(Oc3ccc(NC(=O)C4(C(=O)Nc5ccc(F)cc5)CC4)cc3F)ccnc2cc1OCCCN1CCOCC1
inactive: [14]
active: [1] 13100 nM | [2] 5220 nM | [3] 10400 nM | [4] 1850 nM | [15] 20800 nM | [11] 8270 nM | [5] 7370 nM | [12] 10400 nM | [6] 7370 nM | [13] 4140 nM | [8] 3690 nM | [9] 1870 nM

O=C(C=Cc1cccc(S(=O)(=O)Nc2ccccc2)c1)NO
inactive: [14]
active: [1] 2140 nM | [2] 2140 nM | [3] 1700 nM | [4] 759 nM | [11] 2400 nM | [5] 5370 nM | [12] 5370 nM | [6] 1910 nM | [7] 5370 nM | [13] 1910 nM | [8] 7590 nM | [9] 13600 nM
